Screening data (PubChem BioAssay)
CHT allo act: allosteric activators of human choline transporter CHT; B-score at 10 µM; CHT-expressing cells, membrane potential dye, choline EC20; hits give high values; LV-AA mutant CHT in HEK293 cells; AID 488977; Q9GZV3; 0.49% of 310,000 active;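 active = initial fluorescence not abnormally high and integrated response B-score, plate-corrected, over 3 SD above library mean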
Target sequence (Q9GZV3 whole entry, looked up): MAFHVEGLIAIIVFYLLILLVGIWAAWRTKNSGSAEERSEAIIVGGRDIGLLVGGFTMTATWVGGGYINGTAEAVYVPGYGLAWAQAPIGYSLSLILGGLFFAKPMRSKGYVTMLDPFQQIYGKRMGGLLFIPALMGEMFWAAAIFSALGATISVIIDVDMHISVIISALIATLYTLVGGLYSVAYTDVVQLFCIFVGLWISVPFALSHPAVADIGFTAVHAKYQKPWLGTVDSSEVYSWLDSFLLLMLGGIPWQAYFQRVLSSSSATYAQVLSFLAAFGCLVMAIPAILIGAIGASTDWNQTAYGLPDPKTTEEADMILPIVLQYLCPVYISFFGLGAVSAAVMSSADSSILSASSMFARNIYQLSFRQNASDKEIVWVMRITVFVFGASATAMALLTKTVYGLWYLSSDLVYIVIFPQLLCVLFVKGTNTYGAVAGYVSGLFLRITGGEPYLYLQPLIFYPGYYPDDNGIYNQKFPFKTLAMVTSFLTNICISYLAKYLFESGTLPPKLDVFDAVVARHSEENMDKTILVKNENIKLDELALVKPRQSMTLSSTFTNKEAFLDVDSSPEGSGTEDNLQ
SUMO Mot1 rescue: SUMOylation pathway inhibition by Mot1-301 growth rescue. S. cerevisiae Mot1-301 growth rescue, ATP luminescence, 38.5C; percent above DMSO median, 100 means doubled. growth rescue, % at 18.8 µM. 1% of 320,000 active. AID 2716;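 active = every valid replicate shows activation above 250% relative to neutral control wells; inactive = the rest, any valid replicate at or below 250%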;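 note: OY570 slx delta 5 strain wells were the positive control but not used for scaling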
MEKK3 PB1 HTS: MEKK3-MEK5 PB1 interaction, increase or decrease; Q99759; 1.4% of 290,000 active; bead-based flow cytometry, Alexa488-MEK5 binding to MEKK3; actives lie on both sides; 0 = blocked by unlabeled MEK5, 100 = vehicle; binding response (% of control), % at 10 µM;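 active = binding response more than 3 SD above or below the average of its plate-row segment, actives on both sides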;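 note: Alexa488 bead fluorescence after subtracting the streptavidin-only scavenger bead signal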
MEKK2 WT-MEK5: raises or lowers MEK5 binding to wildtype human MEKK2 PB1 domain; bead flow cytometry, Alexa488-MEK5 binding to MEKK2 WT; actives lie on both sides; binding response (% of control), % at 10 µM; 1.1% of 290,000 active; in the data active = binding response below about 67% or above about 130%
MEKK2 mut-MEK5: signal of MEK5 binding to mutant human MEKK2 PB1 domain. percent response, % at 10 µM. AID 1530. 0.35% of 290,000 active. bead flow cytometry, Alexa488-MEK5 binding to MEKK2 mutant; in the data active = percent response above about 24%, passing the limit was not always enough
CHT inh: human CHT choline transport inhibition; Q9GZV3; CHT-expressing cells, membrane potential dye, choline response; hits give low values; B-score at 10 µM; 0.86% of 310,000 active; AID 488975;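 active = B-score over 3 SD under the library average, and starting fluorescence ratio not unusually high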;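 note: choline stimulus applied at its EC90 after an EC20 pre-addition; B-score computed on integrated fluorescence ratio after choline addition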
MEKK2wt confirm: raises or lowers MEK5 binding to wildtype human MEKK2, retest | binding response (% of control), % at 10 µM | shares compounds with MEKK3 PB1 HTS | bead flow cytometry, Alexa488-MEK5 binding to MEKK2 WT; actives lie on both sides | 2.4% of 5,900 active | AID 1892; in the data active = binding response below about 16% or above about 210%; inactive = in between
MEKK2mut-MEK5: signal of MEK5 binding to mutant human MEKK2, retest | percent response, % at 10 µM | bead flow cytometry, Alexa488-MEK5 binding to MEKK2 mutant | 2% of 5,900 active | shares compounds with MEKK3 PB1 HTS; in the data active = percent response mostly above about 71%, no sharp cut-off; inactive = mostly below about 38%;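 note: higher means compound restores mutant binding toward wildtype level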
MEKK3-MEK5 inh: MEKK3-MEK5 PB1 inhibition, single concentration confirmation; shares compounds with MEKK3 PB1 HTS; bead flow cytometry, Alexa488-MEK5 binding to MEKK3; hits give low values; binding response (% of control), % at 10 µM; 1.8% of 5,900 active; AID 1894;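 active = binding response below 72% of control, or above a set upper limit, though filed actives all read lower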;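 note: 100% = DMSO only wells and 0% = binding blocked by excess unlabeled MEK5; lower values mean stronger disruption of MEK5 binding to MEKK3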
Numbers without * were called inactive; i = inactive; nt = no result given; ! = a repeat was not active; [ ] = dose if it differs, or a comment. Hits are enriched below; roughly 4.1% of the tested compounds scored in any of these assays.

SMILES	CHT allo act	SUMO Mot1 rescue	MEKK3 PB1 HTS	MEKK2 WT-MEK5	MEKK2 mut-MEK5	CHT inh	MEKK2wt confirm	MEKK2mut-MEK5	MEKK3-MEK5 inh
CCOC(=O)C1(Cc2cccc(F)c2)CCN(Cc2nc(CC)[nH]c2C)CC1	i	275.6	71.0*[inhibitor]	nt	-13.0	i	114.0	16.0	81.0
O=C(Nc1ccccc1-c1ccccc1)NC1CCN(C(=O)N2CCOCC2)CC1	i	92.4	122.0*	120.0	4.0	i	107.0	10.0	102.0
CCC(C)NC(=O)CSc1nnc(-c2cc(OC)c(OC)c(OC)c2)c(-c2cc(OC)c(OC)c(OC)c2)n1 (centres undefined)	i	1.6	90.0	88.0	-3.0	i	nt	nt	nt
CCOc1cc(Cl)c(S(=O)(=O)NCCCN2CCOCC2)cc1Cl	i	73.6	103.0	102.0	0.0	i	nt	nt	nt
N#Cc1c(C(F)(F)F)cc(-c2ccccc2)[nH]c1=O	i	89.1	127.0*	122.0	4.0	i	106.0	5.0	107.0
COc1c2ccoc2nc2c(OC)c(OCC(O)C(C)(C)O)ccc12 (centres undefined)	i	26.8	101.0	102.0	-1.0	i	nt	nt	nt
CC(C)c1ccc(OCCCN2CCCC2)cc1	i	10.9	103.0	102.0	26.0*	i	95.0	-9.0	90.0
Cc1ccc(SCCSc2nc(C)cc(=O)[nH]2)cc1	i	-0.4	104.0	109.0	5.0	i	nt	nt	nt
O=C(CSc1nnc(CNC(=O)c2ccco2)o1)Nc1ccccc1	i	251.5	118.0	105.0	-1.0	i	nt	nt	nt
Cc1ccc(-c2noc(C3CCCN(C(=O)c4ccccc4Br)C3)n2)o1 (centres undefined)	i	133.4	105.0	98.0	4.0	i	nt	nt	nt
Cc1ccc(N2C(=O)N(CC(=O)Nc3ccc(C)cc3C)C(=O)C2C)cc1 (centres undefined)	i	-2.9	56.0	69.0	-12.0	i	nt	nt	nt
Cc1cc(C)cc(NC(=S)Nc2cccc3cnccc23)c1	nt	nt	107.0	140.0*	7.0	nt	107.0	3.0	103.0
Cc1nn(CC(=O)O)c(C)c1[N+](=O)[O-]	i	-12.2	101.0	99.0	-10.0	i	nt	nt	nt
CCN1C(=O)C(CC(=O)Nc2ccc(F)cc2)N(CCCN2CCN(c3ccc(F)cc3)CC2)C1=S (centres undefined)	i	-11.9	107.0	143.0*	25.0	i	133.0	25.0	108.0
Cc1ccc2cc(CN(Cc3ccco3)C(=O)NC3CCCCC3)c(=O)[nH]c2c1C	i	-2.4	64.0*[inhibitor]	78.0	1.0	i	118.0	10.0	108.0
Cc1cccnc1NC(=O)c1csnn1	i	6.5	65.0*[inhibitor]	30.0*[inhibitor]	5.0	i	100.0	1.0	101.0
Cc1nc2ccccn2c1C(=O)N=Nc1c(O)n(CCC(C)C)c2ccccc12	i	-7.6	98.0	104.0	6.0	i	nt	nt	nt
Cc1ccc(-c2csc(NC(=O)C[n+]3cc(-c4ccccc4)n4c3CCC4)n2)cc1	i	37.5	96.0	167.0*	36.0	i	159.0	29.0	106.0
Cc1ccc(C)n1-c1ccc(-c2ccn[nH]2)cc1	i	-14.7	15.0*[inhibitor]	nt	190.0*	i	101.0	-2.0	102.0
COc1ccc(/C=C2\SC(=S)N(CCCCCC(=O)Nc3cc(C)on3)C2=O)cc1OC	i	0.3	95.0	85.0	-3.0	i	nt	nt	nt
CC(=O)NS(=O)(=O)c1ccc(NC(=S)NC(=O)COc2ccccc2C)cc1	i	1.3	139.0*	106.0	0.0	i	92.0	-6.0	98.0
Cc1cccc2c1-c1sc(C(=O)Nc3nccs3)cc1CO2	i	-2.0	102.0	103.0	12.0	i	nt	nt	nt
CN1CCN(c2nc3c(c(=O)n(C)c(=O)n3C)n2Cc2ccccc2)CC1	i	8.8	102.0	105.0	5.0	i	nt	nt	nt
O=C(Nc1ccc(N2CCCC2)cc1)c1ccc(Br)cc1	i	5.5	105.0	151.0*	10.0	i	124.0	13.0	94.0
FC(F)(F)c1cccc(-c2cc(C3CCNCC3)[nH]n2)c1	i	-5.2	107.0	128.0	19.0	i	nt	nt	nt
SMILES	CHT allo act	SUMO Mot1 rescue	MEKK3 PB1 HTS	MEKK2 WT-MEK5	MEKK2 mut-MEK5	CHT inh	MEKK2wt confirm	MEKK2mut-MEK5	MEKK3-MEK5 inh
CCn1cc(C(=O)OCC(=O)N(C)Cc2ccccc2)c(=O)c2ccc(C)nc21	i	12.7	99.0	96.0	-1.0	i	nt	nt	nt
COc1ccccc1NC(=O)C(C)Sc1nc(-c2ccccc2)cn1N (centres undefined)	nt	9.7	nt	nt	nt	nt	nt	nt	nt
CC(C)OC(=O)c1ccc(COC(=O)c2cccc(-c3nnc(-c4ccccc4)o3)c2)cc1	i	-10.4	104.0	89.0	9.0	i	nt	nt	nt
C#CCN(C(=O)c1cc(COc2cccc(C(F)(F)F)c2)on1)C1CCCCC1	i	-4.4	103.0	100.0	6.0	i	nt	nt	nt
CSc1ccc(/C=N\NC(=O)CNc2ccc(C)cc2)cc1	i	3.7	102.0	97.0	0.0	i	nt	nt	nt
Cc1nc(NC(=O)CN2CC(C)OC(C)C2)sc1C(=O)N(C)C (centres undefined)	i	101.0	105.0	109.0	8.0	i	nt	nt	nt
Cc1ccc(NNC(=O)C(O)(c2cccc(C(F)(F)F)c2)c2cccc(C(F)(F)F)c2)cc1	i	94.5	101.0	103.0	-4.0	i	nt	nt	nt
C=CC#CC[N+]1(CC#Cc2ccccc2)CCOCC1	nt	nt	51.0*[inhibitor]	99.0	11.0	nt	113.0	21.0	35.0*
CC1CCN(S(=O)(=O)c2ccc(S(=O)(=O)NCC(=O)C(C)(C)C)cc2)CC1	i	-15.1	23.0*[inhibitor]	32.0*[inhibitor]	-22.0	i	96.0	-7.0	99.0
CCCCCc1cc(=O)oc2c(C(CCN3CCCCC3)c3ccc4c(c3)OCO4)c(OC)cc(OC)c12 (centres undefined)	i	66.6	110.0	203.0*	50.0*	i	226.0*	73.0*	108.0
COc1cc(CC(=O)OCC(=O)N2CCCCC2C)cc(OC)c1OC (centres undefined)	i	-7.2	96.0	93.0	-2.0	i	nt	nt	nt
Cc1ccc(C(=O)NN2C(=O)C3C4c5ccccc5C(c5ccccc54)C3C2=O)cc1 (centres undefined)	i	17.2	129.0*	104.0	3.0	i	100.0	5.0	103.0
Cn1c(-c2ccc(C=O)s2)nc2c3ccccc3c3ccccc3c21	i	-3.2	90.0	63.0*[inhibitor]	-19.0	i	75.0	-12.0	94.0
CCN(Cc1ccccc1)S(=O)(=O)c1ccc(C(=O)N(CCCN(C)C)c2nc3ccc(F)cc3s2)cc1	i	1.3	104.0	210.0*	38.0*	i	208.0*	64.0	108.0
O=C(Nc1cccc(-c2cccc(Cl)c2)c1)C1CCN(Cc2ccc(CO)o2)CC1	i	17.3	105.0	153.0*	22.0	i	126.0	23.0	109.0
